Laboratory results: PubChem BioAssay (NCI)
Compounds without any hit were thinned out: in the full panel of roughly 83,000, 20% have a hit.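 Treatment: one concentration, 48 hours, 96-well format. Scoring: percent growth, with anything below 10 considered active.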 Values without a mark were called inactive. The source made the active and inactive calls.

Tests used:
Assay in all cases: NCI-60 one-dose screen, 48 h (100 = growth as untreated, 0 = no growth, -100 = all killed)
Settings in all cases: 10 µM unless noted
[1] = tested on: NCI-H23 lung
[2] = tested on: NCI-H226 lung
[3] = tested on: NCI-H322M lung
[4] = tested on: HOP-62 NSCLC
[5] = tested on: NCI-H460 lung
[6] = tested on: HOP-92 NSCLC
[7] = tested on: NCI-H522 lung
[8] = tested on: A549/ATCC NSCLC
[9] = tested on: 786-0 renal
[10] = tested on: COLO 205 colon
[11] = tested on: DU-145 prostate
[12] = tested on: K-562 leukemia
[13] = tested on: MALME-3M melanoma
[14] = tested on: MDA-MB-231 breast
[15] = tested on: RXF 393 renal
[16] = tested on: SF-268 CNS
[17] = tested on: SF-295 CNS
[18] = tested on: SF-539 CNS
[19] = tested on: UACC-257 melanoma
[20] = tested on: M14 melanoma

Structure (SMILES): Cc1c(C(=O)/C=C/c2ccc(Cl)cc2)nnn1-c1ccc2oc(=O)ccc2c1
- growth [1]: 92.9%
- growth [2]: 85.4%
- growth [3]: 98.5%
- growth [4]: 107%
- growth [5]: 102%
- growth [6]: 79.4%
- growth [7]: 88.8%
- growth [8]: 103%
- growth [9]: 101%
- growth [10]: 108%
- growth [11]: 104%
- growth [12]: 83.4%
- growth [13]: 98.8%
- growth [14]: 94%
- growth [15]: 86.5%
- growth [16]: 102%
- growth [17]: 88.9%
- growth [18]: 99.5%
- growth [19]: 99.9%
- growth [20]: 95.6%

Structure (SMILES): C#C[C@]1(O)CC[C@H]2[C@@H]3CC=C4c5sc(Nc6cccc(F)c6)nc5CC[C@]4(C)[C@H]3CC[C@@]21C
- growth [1]: 27.8%
- growth [2]: 43.6%
- growth [3]: 53.7%
- growth [4]: 33.4%
- growth [5]: 24.3%
- growth [6]: 61.3%
- growth [7]: 31.7%
- growth [8]: 32.6%
- growth [9]: 2.62% (active)
- growth [10]: -9.5% (active)
- growth [11]: 31.3%
- growth [12]: 0.936% (active)
- growth [13]: 38.3%
- growth [14]: 30.6%
- growth [15]: -50.8% (active)
- growth [16]: 37.1%
- growth [17]: -51.9% (active)
- growth [18]: -10.8% (active)
- growth [19]: 44%
- growth [20]: 11%

Structure (SMILES): N#Cc1c(-c2cccs2)cc(-c2cnccn2)nc1SCC(=O)N/N=C/c1ccccc1
- growth [1]: 40.8%
- growth [2]: 50.8%
- growth [3]: 63.5%
- growth [4]: 31.1%
- growth [5]: 17%
- growth [6]: 42.3%
- growth [7]: 67.3%
- growth [8]: 46.8%
- growth [9]: 17.9%
- growth [10]: 66.2%
- growth [11]: 14%
- growth [12]: 46.5%
- growth [13]: 4.87% (active)
- growth [14]: 46.5%
- growth [15]: -16.4% (active)
- growth [16]: 56.4%
- growth [17]: 60.9%
- growth [18]: 56.1%
- growth [19]: 68.2%
- growth [20]: 37%

Structure (SMILES): CCCCN1C(=O)/C(=c2\sc3n(c2=O)C2C(NN=3)N(CC)C(=O)N2CC)c2cc(C)ccc21 (stereo not given)
- growth [1]: 95.5%
- growth [2]: 87.3%
- growth [3]: 88.1%
- growth [4]: 108%
- growth [5]: 102%
- growth [6]: 86.5%
- growth [7]: 88.3%
- growth [8]: 91.4%
- growth [9]: 94.4%
- growth [10]: 94%
- growth [11]: 98.7%
- growth [12]: 79.8%
- growth [13]: 89.3%
- growth [14]: 79.5%
- growth [15]: 61.2%
- growth [16]: 87%
- growth [17]: 99.6%
- growth [18]: 67%
- growth [19]: 98.7%
- growth [20]: 107%

Structure (SMILES): Clc1ccc2c(N/N=C/c3c[nH]c4ccccc34)ccnc2c1
- growth [1]: -88.2% (active)
- growth [2]: -52.1% (active)
- growth [3]: -89.9% (active)
- growth [4]: -75.1% (active)
- growth [5]: -87.2% (active)
- growth [6]: -88.7% (active)
- growth [7]: -77.6% (active)
- growth [8]: -24.3% (active)
- growth [9]: -89.8% (active)
- growth [10]: -85.4% (active)
- growth [11]: -90.2% (active)
- growth [12]: -22.1% (active)
- growth [13]: -95.8% (active)
- growth [14]: -83.5% (active)
- growth [15]: -87.2% (active)
- growth [16]: -58.4% (active)
- growth [17]: -85.3% (active)
- growth [18]: -86.7% (active)
- growth [19]: -91.8% (active)
- growth [20]: -89.3% (active)

Structure (SMILES): COc1ccc(C(C)=C(c2ccc(OCCN(C)C)cc2)c2ccc(OCCN(C)C)cc2)cc1
- growth [1]: -13.7% (active)
- growth [2]: -7.67% (active)
- growth [3]: -2.39% (active)
- growth [4]: -15.8% (active)
- growth [5]: -14.8% (active)
- growth [6]: -43.6% (active)
- growth [7]: -60.1% (active)
- growth [8]: -3.07% (active)
- growth [9]: -88.5% (active)
- growth [10]: -73% (active)
- growth [11]: 20%
- growth [12]: -67.4% (active)
- growth [13]: -74.4% (active)
- growth [14]: -52.2% (active)
- growth [15]: -79.1% (active)
- growth [16]: -12% (active)
- growth [17]: -70.2% (active)
- growth [18]: -79.4% (active)
- growth [19]: -70.4% (active)
- growth [20]: -85.8% (active)

Structure (SMILES): N#CC1=C2NCCCNc3oc(nc3C#N)Cc3ccccc3CC(=N1)O2
- growth [1]: 90.7%
- growth [2]: 92.3%
- growth [3]: 94.5%
- growth [4]: 97.8%
- growth [5]: 96.8%
- growth [6]: 94.9%
- growth [7]: 97.1%
- growth [8]: 98.3%
- growth [9]: 95%
- growth [10]: 88.1%
- growth [11]: 99%
- growth [12]: 12%
- growth [13]: 97.8%
- growth [14]: 97.6%
- growth [15]: 93.2%
- growth [16]: 101%
- growth [17]: 108%
- growth [18]: 99.2%
- growth [19]: 92.2%
- growth [20]: 86.4%

Structure (SMILES): Clc1cccc(/C=N/Nc2nc(N/N=C/c3cccc(Cl)c3)nc(N3CCOCC3)n2)c1
- growth [1]: 70.6%
- growth [2]: 60.4%
- growth [3]: 53.8%
- growth [4]: 110%
- growth [5]: 78.2%
- growth [6]: 65.4%
- growth [7]: 13.9%
- growth [8]: 46.6%
- growth [9]: 30.6%
- growth [10]: 36.9%
- growth [11]: 42.5%
- growth [12]: 11.8%
- growth [13]: -43.7% (active)
- growth [14]: 71.3%
- growth [15]: 17.4%
- growth [16]: 65.9%
- growth [17]: 57.7%
- growth [18]: 43.6%
- growth [19]: 39.1%
- growth [20]: 35.2%

Structure (SMILES): O=C1[C@@H]2Cc3c([nH]c4ccccc34)[C@@H](c3ccc(Cl)cc3)N2C(=O)CN1C1CCN(Cc2c(F)cccc2F)CC1
- growth [1]: 48.8%
- growth [2]: 60.6%
- growth [3]: 66.2%
- growth [4]: 54.1%
- growth [5]: 22.5%
- growth [6]: -0.363% (active)
- growth [7]: 36.7%
- growth [8]: 31.6%
- growth [9]: 45.2%
- growth [10]: 7.17% (active)
- growth [11]: 49.2%
- growth [12]: 16.8%
- growth [13]: 88.8%
- growth [14]: 66.4%
- growth [15]: 44.4%
- growth [16]: 39.2%
- growth [17]: 41.4%
- growth [18]: 60.9%
- growth [19]: 51.1%
- growth [20]: 14.4%

Structure (SMILES): CCCc1cc2cc(-n3nc(CC)c4c3CC(C)(C)CC4=O)cc(NC3CCC(O)CC3)c2c(=O)[nH]1 (stereo not given)
- growth [1]: 18.3%
- growth [2]: 13.9%
- growth [3]: 35.1%
- growth [4]: 15.4%
- growth [5]: -12.1% (active)
- growth [6]: -1.33% (active)
- growth [7]: 17.7%
- growth [8]: 25%
- growth [9]: -12.4% (active)
- growth [10]: 8.47% (active)
- growth [11]: 40.2%
- growth [12]: 10.9%
- growth [13]: 8.74% (active)
- growth [14]: 7.65% (active)
- growth [15]: -15.8% (active)
- growth [16]: 49.3%
- growth [17]: 28.5%
- growth [18]: 4.55% (active)
- growth [19]: 29.1%
- growth [20]: 27.2%

Structure (SMILES): COc1cc(-c2nc(-c3ccccc3)[nH]c2-c2ccnc(NCCCNS(=O)(=O)c3ccc(C)cc3)n2)ccc1F
- growth [1]: 103%
- growth [2]: 75.7%
- growth [3]: 93.1%
- growth [4]: 150%
- growth [5]: 91.9%
- growth [6]: 122%
- growth [7]: 80%
- growth [8]: 74.2%
- growth [9]: 94.5%
- growth [10]: 96%
- growth [11]: 86.7%
- growth [12]: 58.9%
- growth [13]: 100%
- growth [14]: 91.7%
- growth [15]: 82.7%
- growth [16]: 80.2%
- growth [17]: 99.6%
- growth [18]: 89.4%
- growth [19]: 99.7%
- growth [20]: 77.7%

Structure (SMILES): C#C[C@]1(O)CC[C@H]2[C@@H]3CC=C4c5sc(N(C)c6ccccc6)nc5CC[C@]4(C)[C@H]3CC[C@@]21C
- growth [1]: 86.6%
- growth [2]: 96.4%
- growth [3]: 103%
- growth [4]: 101%
- growth [5]: 61.9%
- growth [6]: 139%
- growth [7]: 87.2%
- growth [8]: 69%
- growth [9]: 57.1%
- growth [10]: 66.8%
- growth [11]: 95.4%
- growth [12]: 2.88% (active)
- growth [13]: 110%
- growth [14]: 98.6%
- growth [15]: 75.8%
- growth [16]: 88%
- growth [17]: 68.8%
- growth [18]: 48.7%
- growth [19]: 90.8%
- growth [20]: 54.3%

Structure (SMILES): Cc1ccc(C(=O)Nc2ccc(CNCCN3CCNCC3)c(C(F)(F)F)c2)cc1C#Cc1cnc2cccnn12
- growth [1]: 4.87% (active)
- growth [2]: 97.1%
- growth [3]: 55.3%
- growth [4]: -48.8% (active)
- growth [5]: -44.9% (active)
- growth [6]: -28.2% (active)
- growth [7]: -33.9% (active)
- growth [8]: 16%
- growth [9]: -70.2% (active)
- growth [10]: -53.2% (active)
- growth [11]: 6.09% (active)
- growth [12]: -22.2% (active)
- growth [13]: -70.8% (active)
- growth [14]: -75.6% (active)
- growth [15]: -90.1% (active)
- growth [16]: -14.2% (active)
- growth [17]: -37.4% (active)
- growth [18]: -83% (active)
- growth [19]: -6.59% (active)
- growth [20]: -64.6% (active)

Structure (SMILES): COc1ccccc1Cn1cc(C#N)c(N)c1C(=O)c1ccc(Br)cc1
- growth [1]: 91.8%
- growth [2]: 89.5%
- growth [3]: 94.6%
- growth [4]: 104%
- growth [5]: 96.4%
- growth [6]: 100%
- growth [7]: 89.5%
- growth [8]: 101%
- growth [9]: 102%
- growth [10]: 113%
- growth [11]: 104%
- growth [12]: 83.2%
- growth [13]: 96%
- growth [14]: 88.7%
- growth [15]: 92.1%
- growth [16]: 96.2%
- growth [17]: 93%
- growth [18]: 99.8%
- growth [19]: 100%
- growth [20]: 98.5%

Structure (SMILES): O=C1/C(=C/c2cc(F)cc(F)c2)Cc2cc3c(cc21)OCO3
- growth [1]: 62.3%
- growth [2]: 52.2%
- growth [3]: 41.5%
- growth [4]: 58%
- growth [5]: 30.3%
- growth [6]: 63.4%
- growth [7]: 1.49% (active)
- growth [8]: 59.8%
- growth [9]: 61%
- growth [10]: -15.2% (active)
- growth [11]: 54.4%
- growth [12]: 18.4%
- growth [13]: 37.9%
- growth [14]: 40.5%
- growth [15]: 29%
- growth [16]: 64.7%
- growth [17]: 35.6%
- growth [18]: 33.1%
- growth [19]: 73.6%
- growth [20]: 20.2%
